The record followed here is PubChem BioAssay (NCATS).

SMILES strings stand for the structures. “And” between values parts separate entries of the source, which are not always exact repeats. Equal values may be shown once. Records with an inconclusive call do not appear. Some compounds were tested as several samples or in several runs, with calls that do not always agree. The source made the active and inactive calls. Unless noted, calls follow the shape of the dose curve; as a rule, active = well fitted curve in the direction sought with a large enough effect; inconclusive = small, poorly fitted or top-dose-only effect, or another doubt; inactive = no such curve, though single readings can be large; an effect the other way counts as inactive or inconclusive.

Assay [1] deals with Glucocorticoid receptor (Homo sapiens) (UniProt P04150). Put plainly: GR-GFP Redistribution (AID 450;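 active = compounds whose dose series gives a full or clear partial fitted curve of increased nuclear translocation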; also: potency is read from the fitted curve at half-maximal effect). The note with it: U2OS GR-GFP nuclear translocation, laser cytometry, 2 h.
Assay [2] shares this target. Put plainly: GR-EFC Redistribution (AID 451; calls by dose curve; also: potency is read from the fitted curve at half-maximal effect). The note with it: CHO-K1 GR-EFC translocation, beta-gal luminescence, 2 h. The method in brief:
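CHO-K1 cells stably expressing nuclear-localized β-gal enzyme acceptor and GR fused C-terminally to the enzyme donor fragment; ligand-driven nuclear translocation restores β-gal by complementation. Compounds titrated up to 46 uM final, 2 h at 37 °C; luminescence read.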

Assay [3] has as its target Ubiquitin carboxyl-terminal hydrolase 1 (Homo sapiens) (UniProt O94782). Description: Inhibitors of USP1/UAF1: Pilot qHTS (AID 504865).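 Also: rhodamine fluorescence freed from ubiquitin-rhodamine substrate followed over time; top concentration of the series differs between compounds; % is scaled to controls: 0 for no effect and ±100 for the full control effect; nearly all actives have a fitted effect of over 35% in size.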 The essentials: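 Enzyme-free wells gave the negative control, while test wells held 1nM USP1/UAF1 preincubated with compound for 15 min at room temperature. Ub-Rho at 150nM final started the reaction, and fluorescence at 480/540 nm was recorded kinetically.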

Assay [4] concerns Zika virus NS2B-NS3 protease. Description: Primary screen GU AMC qHTS for Zika virus inhibitors (AID 1347154).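 Also: 0% = no-inhibitor control and -100% = no-enzyme control; nearly all actives have a fitted effect of over 70% in size.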 The method in brief: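 Unlinked Zika NS2B hydrophilic domain/NS3 protease domain noncovalent complex (25 nM final) in 10 mM Tris-HCl pH 8.0, 0.01% Tween 20, with AMC peptide substrate. Fluorescence (ex 340, em 450 nm) change over 15 min, room temperature; percent inhibition fitted to 4-parameter Hill equation.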

A short description of assay [5]: Counterscreen qHTS for small molecule stabilizers of the endoplasmic reticulum resident proteome: GLuc-NoTag assay (AID 1508627). Also: potency is read from the fitted curve at half-maximal effect.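 As to activity change, negative = inhibition: SH-SY5Y cells given compound then 100 nM thapsigargin to empty ER calcium; 0% = thapsigargin alone and -100% = DMSO vehicle control.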 The essentials: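 SH-SY5Y cells stably expressing constitutively secreted GLuc (no SERCaMP tag) were pre-incubated 5 h, treated with compound for 19 h, then 100 nM thapsigargin for 4 h at 37C; medium GLuc read by coelenterazine luminescence.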

Assay [6] in a line: Cell Viability qHTS for small molecule stabilizers of the endoplasmic reticulum resident proteome (AID 1508629).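 Also: compound exposure about 46 h in total before the viability read.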 Also: potency is read from the fitted curve at half-maximal effect. The note with it: cell viability counter-screen, 100 nM thapsigargin for final 4 h.
Assay [7] addresses Cytochrome P450 1A2 (Homo sapiens) (UniProt P05177). Description: p450-cyp1a2 (AID 410; calls by dose curve; also: potency is read from the fitted curve at half-maximal effect). The essentials:
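Inhibition was calculated relative to 57 uM furafylline (full inhibition). The reaction used human CYP1A2 at 20nM with Luciferin-ME at its Km, 100uM, driven by an NADPH-regenerating system for 60 min at room temperature.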

The target in assay [8] is Mitogen-activated protein kinase 10 (Mus musculus) (UniProt Q61831). Description: JNK3 AlphaScreen Assay (AID 530; active = well fitted curve in either direction with a large enough effect, not every such curve was filed as active;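 also: kinase came from lysate of stimulated human HepG2 cells; signal reports phosphorylation of biotinylated GST-cJun 1-79 at Ser73 with 10 µM ATP; % is scaled to controls: 0 for no effect and ±100 for the full control effect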). The method in brief:
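JNK3 came from HepG2 lysates pre-activated with IL-1beta and TNF-alpha and phosphorylated biotinylated GST-cJun (1-79) at 10 uM ATP, pH 7.6, room temperature. Compounds were titrated. AlphaScreen signal used anti-phospho-cJun (Ser73) antibody.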

The target in assay [9] is Cytochrome P450 3A4 (Homo sapiens) (UniProt P08684). Put plainly: qHTS Assay for Activators of Cytochrome P450 3A4 (AID 885). Also: nearly all actives have a fitted effect of over 65% in size. The essentials:
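Signal was normalized against complete inhibition by 57 uM ketoconazole. The reaction used 20nM CYP3A4 with 25uM Luciferin-PPXE, 10-min compound preincubation and a 60-min NADPH-supported step at RT.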

Assay [10] concerns the target DNA dC->dU-editing enzyme APOBEC-3G (Homo sapiens) (UniProt Q9HC16). Put plainly: qHTS for inhibitors of Vif-A3G interactions: Validation (AID 588379). Also: 0% is about no effect. The method in brief: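 HeLa cells stably expressing Vif and A3G-eYFP, 700 cells/well, incubated overnight at 37 deg C, then exposed to compound overnight at 37 deg C. Inhibition of Vif-mediated degradation read as increased yellow fluorescence (Ex 488/Em 500-530) by laser-scanning cytometry.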

Assay [11] in a line: Primary qHTS for small molecule stabilizers of the endoplasmic reticulum resident proteome: Secreted ER Calcium Modulated Protein (SERCaMP) assay (AID 1508630). Also: % is scaled to controls: 0 for no effect and ±100 for the full control effect. The method in brief: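 GLuc-SERCaMP-expressing SH-SY5Y cells, pretreated 16 h with compound, are challenged with thapsigargin to empty ER calcium stores; after 4 h, coelenterazine is added directly to the medium and luminescence is imaged.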

The nature of assay [12]: NFAT Signaling Pathway (AID 444; active = well fitted curve in either direction with a large enough effect, not every such curve was filed as active;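 also: carbachol stimulus at about its EC50 of 1 µM final; % is scaled to controls: 0 for no effect and ±100 for the full control effect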). The note with it: Jurkat NFAT-bla M1, carbachol, beta-lactamase ratio, 5 h; at 38 µM (top of the series). The method in brief: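 Jurkat cells carrying an NFAT-driven β-lactamase reporter and co-transfected muscarinic M1 receptor were treated with compound plus carbachol (1 uM final, an EC50 level) for 5 h at 37 °C. CCF4 loading followed for 1 h at RT; 460/530 nm ratio gave %activity.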

The nature of assay [13]: Stat Signaling Pathway (AID 446; active = well fitted curve in either direction with a large enough effect, not every such curve was filed as active;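 also: ME-180 cervical cancer cells given 40 pM IL-6 alongside compound; SIE-controlled beta-lactamase reporter measured as 460/530 nm FRET emission ratio; % is scaled to controls: 0 for no effect and ±100 for the full control effect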). The method in brief: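 Reporter line: ME-180 cervical carcinoma, SIE-beta-lactamase. Treatment: compound with 40 pM IL-6, 5 hrs, 37 C, in low-serum OPTI-MEM with 10 mM HEPES pH 7.3. Detection: 460/530 nm fluorescence.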
Assay [14] has as its target 3',5'-cyclic-AMP phosphodiesterase 4B (Homo sapiens) (UniProt Q07343). Put plainly: qHTS Assay for Inhibitors of PDE-IV (AID 607; active = well fitted activation curve with a large enough effect in the main read-out, with a control signal flat, not every such curve was filed as active; also: % of control where 0% means no effect). The essentials: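 Cell-based read-out of cAMP via a modified cyclic nucleotide-gated channel and membrane potential dye (535/590 nm) in HEK293 cells expressing PDE4 endogenously. Compounds tested up to 22.9 uM final; 100 uM RO 20-1724 reference.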

The target of assay [15] is Guanine nucleotide-binding protein G(i) subunit alpha-1 (Homo sapiens) (UniProt P63096). Description: qHTS Assay for Inhibitors of RGS12 GoLoco Motif Activity (Green Fluorophore) (AID 879).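 Also: 0% = labeled peptide with Gαi1 and full inhibition = labeled peptide alone without protein; negative values mean loss of peptide binding seen as reduced polarization.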 The essentials: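 Fluorescence polarization assay: 50 nM Gαi1 with 10 nM FITC-labeled RGS12 GoLoco peptide in 10 mM Tris pH 7.5, 150 mM NaCl, 0.1 mM GDP, 0.05% NP40, 10 min at room temperature with compound.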

Assay [16] has as its target Cytochrome P450 2D6 (Homo sapiens) (UniProt P10635). Description: qHTS Assay for Inhibitors and Substrates of Cytochrome P450 2D6 (AID 891). Also: potency is read from the fitted curve at half-maximal effect; nearly all actives have a fitted effect of over 60% in size. The method in brief:
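Human CYP2D6 (5 nM) with 30 uM Luciferin-ME EGE (at Km) in 100 mM KPO4, compound preincubated 10 min, then NADPH regeneration system for 60 min at room temperature. Luciferin read by luminescence; normalized to 1.43 uM quinidine.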

The nature of assay [17]: qHTS Assay for Identification of Small Molecule Antagonists for NFkB Signaling Pathway (AID 895; active = well fitted inhibition curve with a large enough effect in the signal ratio, with a control signal flat, not every such curve was filed as active; the % refers to the signal ratio; also: % is scaled to controls: 0 for no effect and ±100 for the full control effect). The method in brief: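 NFkB-bla ME-180 cervical carcinoma cells with beta-lactamase reporter under NFkB response element; compounds added, then TNF alpha at 10 pM final (EC50), 5 h at 37 C. LiveBLAzer substrate 2 h, room temperature; emission 460/530 nm at 405 nm excitation.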

Assay [18] deals with Muscarinic acetylcholine receptor M1 (Rattus norvegicus) (UniProt P08482). Description: qHTS Assay for Antagonists of Acetylcholine Muscarinic M1 Receptor: Measurement of IP-One Response (AID 944). Also: nearly all actives have a fitted effect of over 75% in size. The method in brief: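 Steps: plate transfected CHO-M1 cells overnight; add test compound, 10 min; add carbachol (200 nM, EC80) in stimulation buffer with LiCl; incubate 30 min; add labelled IP1 tracer and anti-IP1 antibody in lysis buffer; read HTRF after 10 min.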

Assay [19] deals with Pyruvate kinase (Leishmania mexicana) (UniProt Q27686). Put plainly: qHTS Validation Assay for Inhibitors of Leishmania Mexicana Pyruvate Kinase (AID 945).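 Also: 0% = DMSO only neutral control wells.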 The method in brief:
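Compounds are tested as eight-point concentration series. Reactions contain 0.2 nM LmPYK E451W, 0.5 mM PEP, 0.1 mM ADP, 7 mM MgCl2 and 50 mM KCl at pH 7.2, run 1 h at room temperature, then read by PKLight luminescence.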

The target in assay [20] is Pyruvate kinase PKM (Homo sapiens) (UniProt P14618). Put plainly: qHTS Assay for Activators of Human Muscle Pyruvate Kinase (AID 954; active = well fitted curve in the direction sought with a large enough effect, not every such curve was filed as active;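 also: 0% = uninhibited enzyme and -100% = no enzyme or full thiadiazolimine inhibition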). The method in brief: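 Human PKM2 activity is measured as ATP generation, detected by luciferase-coupled luminescence. The enzyme (0.1 nM) acts on 0.5 mM PEP and 0.1 mM ADP for 1 h at ambient temperature; data are normalized to uninhibited and full-inhibition wells.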

For assay [21], the target named is Alpha-galactosidase (Coffea arabica) (UniProt Q42656). Description: Counterscreen for Glucocerebrosidase Inhibitors: qHTS Assay for Coffee Bean alpha-Galactosidase at pH 4.5 (AID 957).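 Also: plate controls were enzyme alone for no effect and no enzyme for full effect.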 The method in brief:
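AC50 values derive from Hill-equation modeling of concentration-response data, normalized to no-enzyme and full-activity controls. The pH 4.5 citrate assay used 2 nM coffee bean enzyme and 80 uM fluorogenic substrate for 20 min.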

For assay [22], the target named is Alpha-galactosidase A (Homo sapiens) (UniProt P06280). Description: Counterscreen for Glucocerebrosidase Inhibitors: qHTS Assay for Human alpha-Galactosidase at pH 4.5 (AID 992). Also: 0% is about no effect. The essentials:
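Quantitative HTS: compounds tested from 0.7 nM up to 77 uM against 2 nM enzyme with 80 uM 4-MU alpha-D-galactopyranoside. The 20 min room-temperature reaction is stopped with 1M NaOH/1M glycine, pH 10.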

Assay [23] has as its target alpha-glucosidase (Oryza sativa, rice) (UniProt Q653V4). Description: Counterscreen for Glucocerebrosidase Inhibitors: qHTS Assay for Rice alpha-Glucosidase at pH 5.0 (AID 997).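 Also: 0% = full activity with enzyme and -100% = basal without enzyme.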 The essentials:
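Rice alpha-glucosidase (4 nM final) with 400 uM 4-methylumbelliferyl-alpha-D-glucopyranoside in citrate buffer pH 5.0, 20 min at room temperature, stopped at pH 10; fluorescence 365/440 nm, compounds 0.7 nM–77 uM, AC50 from Hill fits.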

Assay [24] concerns the target Alpha-galactosidase (Coffea arabica) (UniProt Q42656). Description: Counterscreen for Glucocerebrosidase Inhibitors: qHTS Assay for Coffee Bean alpha-Galactosidase at pH 5.9 (AID 998).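 Also: plate controls were uninhibited enzyme for no effect and no-enzyme basal signal for full effect.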 The method in brief: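 Green coffee bean enzyme (2 nM final) was incubated with compounds (0.7 nM–77 uM) and 4-methylumbelliferyl alpha-D-galactopyranoside (80 uM) in citrate buffer pH 5.9, 20 min at room temperature. High-pH stop; fluorescence 365/440 nm; AC50 from Hill fits.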

Cytochrome P450 1A2 (Homo sapiens), sequence (P05177 whole entry, looked up): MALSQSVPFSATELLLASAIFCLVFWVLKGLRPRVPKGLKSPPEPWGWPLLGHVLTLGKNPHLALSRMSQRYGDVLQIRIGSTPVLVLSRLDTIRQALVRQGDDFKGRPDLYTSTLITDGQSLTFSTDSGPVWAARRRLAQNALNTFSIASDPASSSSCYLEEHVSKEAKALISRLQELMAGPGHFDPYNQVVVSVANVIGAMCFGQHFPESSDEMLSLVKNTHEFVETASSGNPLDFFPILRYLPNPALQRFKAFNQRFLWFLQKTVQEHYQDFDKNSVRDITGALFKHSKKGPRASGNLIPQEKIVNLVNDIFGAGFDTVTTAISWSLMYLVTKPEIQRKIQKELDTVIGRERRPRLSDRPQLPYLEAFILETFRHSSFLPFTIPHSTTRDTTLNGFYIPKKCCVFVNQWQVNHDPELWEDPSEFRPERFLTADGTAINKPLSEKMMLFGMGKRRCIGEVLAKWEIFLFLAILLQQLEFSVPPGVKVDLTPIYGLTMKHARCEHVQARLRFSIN
Cytochrome P450 3A4 (Homo sapiens), sequence (P08684 whole entry, looked up): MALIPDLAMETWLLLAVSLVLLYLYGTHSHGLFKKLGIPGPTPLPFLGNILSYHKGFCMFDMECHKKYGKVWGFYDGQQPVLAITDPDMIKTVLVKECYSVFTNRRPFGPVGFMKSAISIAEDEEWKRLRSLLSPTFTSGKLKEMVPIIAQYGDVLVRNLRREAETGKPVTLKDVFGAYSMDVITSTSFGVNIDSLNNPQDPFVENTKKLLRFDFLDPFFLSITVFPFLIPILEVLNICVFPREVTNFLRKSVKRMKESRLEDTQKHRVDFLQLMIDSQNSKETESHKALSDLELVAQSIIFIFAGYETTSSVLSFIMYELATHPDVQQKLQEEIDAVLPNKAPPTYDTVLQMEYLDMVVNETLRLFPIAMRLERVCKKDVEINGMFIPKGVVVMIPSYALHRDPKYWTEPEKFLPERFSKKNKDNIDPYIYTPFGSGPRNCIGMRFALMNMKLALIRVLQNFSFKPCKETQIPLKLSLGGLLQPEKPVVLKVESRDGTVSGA
Glucocorticoid receptor (Homo sapiens), sequence (P04150 whole entry, looked up): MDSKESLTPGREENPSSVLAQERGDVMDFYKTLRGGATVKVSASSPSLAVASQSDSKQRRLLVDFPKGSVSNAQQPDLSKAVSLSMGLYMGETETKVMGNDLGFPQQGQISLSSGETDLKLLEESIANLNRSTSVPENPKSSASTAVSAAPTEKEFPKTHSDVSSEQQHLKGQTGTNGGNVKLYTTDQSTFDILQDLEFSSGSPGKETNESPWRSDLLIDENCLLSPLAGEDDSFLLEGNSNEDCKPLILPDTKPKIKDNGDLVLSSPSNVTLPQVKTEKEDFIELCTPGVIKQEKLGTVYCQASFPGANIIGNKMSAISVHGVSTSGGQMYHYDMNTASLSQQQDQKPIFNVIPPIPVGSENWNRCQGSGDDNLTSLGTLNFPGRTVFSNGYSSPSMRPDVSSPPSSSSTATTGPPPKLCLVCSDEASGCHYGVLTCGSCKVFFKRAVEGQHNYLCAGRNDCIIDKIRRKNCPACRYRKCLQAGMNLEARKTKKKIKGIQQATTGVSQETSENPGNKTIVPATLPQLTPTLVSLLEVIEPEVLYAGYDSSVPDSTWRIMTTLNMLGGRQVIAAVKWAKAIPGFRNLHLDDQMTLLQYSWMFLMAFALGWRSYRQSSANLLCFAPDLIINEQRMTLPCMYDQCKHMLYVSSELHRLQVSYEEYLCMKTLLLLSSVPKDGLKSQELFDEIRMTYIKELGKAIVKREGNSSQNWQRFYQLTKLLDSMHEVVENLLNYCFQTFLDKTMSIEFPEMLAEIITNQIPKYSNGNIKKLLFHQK
Cytochrome P450 2D6 (Homo sapiens), sequence (P10635 whole entry, looked up): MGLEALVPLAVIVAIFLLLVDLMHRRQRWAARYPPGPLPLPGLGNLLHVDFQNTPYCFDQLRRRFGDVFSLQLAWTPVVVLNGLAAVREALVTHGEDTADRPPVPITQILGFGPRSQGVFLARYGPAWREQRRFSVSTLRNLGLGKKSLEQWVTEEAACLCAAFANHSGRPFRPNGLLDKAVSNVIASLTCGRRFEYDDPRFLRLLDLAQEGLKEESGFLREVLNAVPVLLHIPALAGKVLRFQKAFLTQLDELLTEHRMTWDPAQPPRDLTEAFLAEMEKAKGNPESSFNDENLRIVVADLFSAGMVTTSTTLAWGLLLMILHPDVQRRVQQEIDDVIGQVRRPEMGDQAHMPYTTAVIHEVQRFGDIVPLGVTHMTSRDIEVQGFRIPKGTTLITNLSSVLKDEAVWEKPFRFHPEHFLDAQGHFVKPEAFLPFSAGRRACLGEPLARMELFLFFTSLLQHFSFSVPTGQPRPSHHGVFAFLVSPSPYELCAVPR
Ubiquitin carboxyl-terminal hydrolase 1 (Homo sapiens), sequence (O94782 whole entry, looked up): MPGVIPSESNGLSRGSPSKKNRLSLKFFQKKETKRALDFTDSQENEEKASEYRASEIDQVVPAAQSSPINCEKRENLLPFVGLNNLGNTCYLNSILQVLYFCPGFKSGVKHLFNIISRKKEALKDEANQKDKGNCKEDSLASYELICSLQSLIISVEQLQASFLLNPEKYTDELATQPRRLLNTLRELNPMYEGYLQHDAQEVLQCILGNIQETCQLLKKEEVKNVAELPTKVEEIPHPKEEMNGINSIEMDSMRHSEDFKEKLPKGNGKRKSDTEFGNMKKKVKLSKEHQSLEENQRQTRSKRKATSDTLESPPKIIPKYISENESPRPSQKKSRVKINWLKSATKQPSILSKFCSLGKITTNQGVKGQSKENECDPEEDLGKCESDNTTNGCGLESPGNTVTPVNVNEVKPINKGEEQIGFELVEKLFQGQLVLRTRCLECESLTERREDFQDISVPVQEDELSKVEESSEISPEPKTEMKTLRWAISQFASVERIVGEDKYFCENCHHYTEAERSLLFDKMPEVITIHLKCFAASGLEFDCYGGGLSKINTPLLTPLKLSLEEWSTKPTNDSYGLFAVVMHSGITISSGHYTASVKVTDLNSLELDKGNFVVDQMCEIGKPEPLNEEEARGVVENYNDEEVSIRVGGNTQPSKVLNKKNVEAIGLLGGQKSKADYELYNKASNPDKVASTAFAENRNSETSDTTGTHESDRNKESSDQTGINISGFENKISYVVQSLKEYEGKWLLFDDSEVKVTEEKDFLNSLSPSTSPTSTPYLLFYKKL
Alpha-galactosidase (Coffea arabica), sequence (Q42656 whole entry, looked up): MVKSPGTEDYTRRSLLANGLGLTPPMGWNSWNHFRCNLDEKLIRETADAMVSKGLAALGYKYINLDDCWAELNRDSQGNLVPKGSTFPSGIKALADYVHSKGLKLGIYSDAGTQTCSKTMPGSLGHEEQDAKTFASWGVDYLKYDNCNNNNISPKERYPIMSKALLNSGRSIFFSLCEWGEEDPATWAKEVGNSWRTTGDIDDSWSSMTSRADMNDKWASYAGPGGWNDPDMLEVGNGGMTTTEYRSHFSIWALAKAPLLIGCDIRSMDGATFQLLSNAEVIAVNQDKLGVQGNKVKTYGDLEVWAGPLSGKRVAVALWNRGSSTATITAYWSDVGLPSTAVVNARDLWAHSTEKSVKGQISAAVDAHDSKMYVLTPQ
DNA dC->dU-editing enzyme APOBEC-3G (Homo sapiens), sequence (Q9HC16 whole entry, looked up): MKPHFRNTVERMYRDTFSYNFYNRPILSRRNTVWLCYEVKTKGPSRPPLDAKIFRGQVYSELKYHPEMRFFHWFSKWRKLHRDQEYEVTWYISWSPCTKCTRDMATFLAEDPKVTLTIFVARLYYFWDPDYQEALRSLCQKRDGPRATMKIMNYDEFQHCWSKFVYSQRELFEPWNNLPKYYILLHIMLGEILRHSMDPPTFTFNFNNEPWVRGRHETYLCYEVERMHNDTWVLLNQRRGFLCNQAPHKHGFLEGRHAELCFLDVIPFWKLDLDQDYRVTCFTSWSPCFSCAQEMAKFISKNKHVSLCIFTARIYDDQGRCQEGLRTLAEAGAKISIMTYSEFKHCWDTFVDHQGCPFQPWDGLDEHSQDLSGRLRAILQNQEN
Pyruvate kinase PKM (Homo sapiens), sequence (P14618 whole entry, looked up): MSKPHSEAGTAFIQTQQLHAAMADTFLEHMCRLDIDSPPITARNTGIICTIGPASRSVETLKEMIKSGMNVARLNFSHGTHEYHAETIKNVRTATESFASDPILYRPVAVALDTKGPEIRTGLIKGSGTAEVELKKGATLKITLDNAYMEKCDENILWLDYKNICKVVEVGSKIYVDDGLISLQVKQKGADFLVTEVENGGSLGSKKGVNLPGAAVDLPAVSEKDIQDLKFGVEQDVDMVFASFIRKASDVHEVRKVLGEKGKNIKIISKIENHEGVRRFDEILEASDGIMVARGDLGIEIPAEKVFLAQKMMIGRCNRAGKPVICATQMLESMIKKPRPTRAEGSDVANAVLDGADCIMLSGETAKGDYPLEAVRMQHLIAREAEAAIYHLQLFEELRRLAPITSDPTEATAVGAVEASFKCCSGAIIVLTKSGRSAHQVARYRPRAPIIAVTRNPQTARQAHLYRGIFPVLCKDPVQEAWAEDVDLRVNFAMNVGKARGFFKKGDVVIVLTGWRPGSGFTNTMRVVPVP
Muscarinic acetylcholine receptor M1 (Rattus norvegicus), sequence (P08482 whole entry, looked up): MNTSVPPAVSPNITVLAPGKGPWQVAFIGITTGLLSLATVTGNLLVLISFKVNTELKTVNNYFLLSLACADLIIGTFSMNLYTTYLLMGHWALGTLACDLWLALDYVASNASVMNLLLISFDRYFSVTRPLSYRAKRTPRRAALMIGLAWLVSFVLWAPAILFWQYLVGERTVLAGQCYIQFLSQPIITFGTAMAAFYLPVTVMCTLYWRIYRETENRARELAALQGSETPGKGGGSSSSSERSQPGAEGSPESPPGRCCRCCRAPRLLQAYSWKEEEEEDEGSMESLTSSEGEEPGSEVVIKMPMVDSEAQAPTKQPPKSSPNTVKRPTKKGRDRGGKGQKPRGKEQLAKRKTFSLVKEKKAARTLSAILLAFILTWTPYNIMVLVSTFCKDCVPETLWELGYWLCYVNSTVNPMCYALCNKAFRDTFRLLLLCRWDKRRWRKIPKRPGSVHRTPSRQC

As for `CN1[C@@H]2CC[C@H]1CC(OC(c1ccc(F)cc1)c1ccc(F)cc1)C2` (stereo not given in full), the Potency was > 46 µM (inactive) in assay [1], > 46 µM (inactive) in [2], 44.7 µM (active) in assay [5] and 25.1 µM (active) in assay [6]. Further, the Potency entry in [3] and in assay [4] was “inactive” in each case.

Turning to `CC(=O)C1=C(O)[C@@H]2[C@@H]3c4c[nH]c5cccc(c45)C[C@@H]3C(C)(C)N2C1=O`, the values for the Potency in assay [7], in assay [1] and in assay [2] were 12.6 µM (active), > 46 µM (inactive) and > 46 µM (inactive), respectively. Besides, in [8], the compound was called inactive. The Potency result in assay [9], in assay [3], in assay [10], in assay [4], in assay [5] and in assay [11] was “inactive” throughout. Further, the max response in [6] was -1.84% (inactive).

As to `Oc1ccc2c3c1O[C@H]1c4[nH]c5ccccc5c4C[C@]4(O)[C@H](C2)N(CC2CC2)CC[C@@]314`, the Potency entry in [7] is “inactive and 39.8 µM (active)”; in [1], > 46 µM (inactive); in [2], > 46 µM (inactive); in assay [16], 2.51 µM (active) and 631 nM (active). Further, the activity change, negative = inhibition in assay [12] was 3.02% (inactive). Moreover, the result in assay [13], in [8], in assay [15], in [19], in [20] and in [21] was inactive. Further, the call in assay [22], in [23] and in assay [24] was inactive. Moreover, the Potency result in [14], in assay [9], in assay [17], in assay [18], in assay [10] and in assay [4] was “inactive” throughout. For the same compound, the Potency entry in [5] was “inactive”.

Turning to `CN1C2CCC1CC(OC(c1ccc(F)cc1)c1ccc(F)cc1)C2` (stereo not given), in [4], the Potency entry was “inactive”. Besides, the Potency in assay [5] was 22.4 µM (active).
